RORgamma inh: qHTS for inhibitors of ROR gamma transcriptional activity; Nuclear receptor ROR-gamma (Mus musculus), P51450; Drosophila S2 Gal4-RORgamma UAS-luciferase reporter, 20 h; Potency, µM (doses to about 53.6 µM), inactives show at the highest dose activity change, negative = inhibition, actives largely listed as inhibitors; hit rate 5.4% among 310,000; AID 2551, 2010; also: nearly all actives have a fitted effect of over 60% in size
Target sequence (P51450 whole entry, looked up, the tested form may be a part): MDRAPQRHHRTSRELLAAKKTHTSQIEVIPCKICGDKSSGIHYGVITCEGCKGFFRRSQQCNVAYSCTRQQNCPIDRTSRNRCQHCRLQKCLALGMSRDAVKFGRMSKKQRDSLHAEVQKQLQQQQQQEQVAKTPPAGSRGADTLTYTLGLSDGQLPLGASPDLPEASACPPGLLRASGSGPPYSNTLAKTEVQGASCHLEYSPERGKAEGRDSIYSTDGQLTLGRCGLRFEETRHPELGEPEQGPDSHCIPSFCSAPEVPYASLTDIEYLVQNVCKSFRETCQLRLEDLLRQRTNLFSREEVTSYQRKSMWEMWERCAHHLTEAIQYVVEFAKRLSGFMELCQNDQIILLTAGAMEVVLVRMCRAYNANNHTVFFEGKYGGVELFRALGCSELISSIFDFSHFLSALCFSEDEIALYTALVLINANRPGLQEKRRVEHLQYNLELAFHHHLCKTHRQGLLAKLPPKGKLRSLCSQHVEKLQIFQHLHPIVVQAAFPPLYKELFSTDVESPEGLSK
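Schneider cells (Drosophila), stable Gal4 DBD–ROR gamma + UAS-luc; 1 hr cmpd preincubation; Cu2+ induction 700 uM final; 20 hr ambient; luminescence.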
DT40 TDP1 no CPT: qHTS for Inhibitors of human tyrosyl-DNA phosphodiesterase 1 (TDP1): qHTS in cells in absence of CPT. hit rate 15% among 420,000. DT40 Tdp1-/- hTDP1 cells, no CPT, ATP luminescence, 48 h. Potency, µM (highest dose often 46.2 µM), without a hit: at the top dose activity change, negative = growth inhibition, usual class: inhibitors. AID 686978, 2013; also: nearly all actives have a fitted effect of over 55% in size
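A cellular qHTS used chicken DT40 cells lacking endogenous Tdp1 but carrying stably transfected human TDP1. Compounds were applied without camptothecin, and cell growth kinetics were judged by ATP-dependent luminescence after ≥48 hr.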
DT40 TDP1 CPT: qHTS for Inhibitors of human tyrosyl-DNA phosphodiesterase 1 (TDP1): qHTS in cells in presence of CPT; chicken DT40 Tdp1-/-;hTDP1 cells + 20 nM CPT, ATP luminescence, 48 h; Potency, µM (doses to about 46.2 µM), without a hit: at the highest dose activity change, negative = growth inhibition, actives largely listed as inhibitors; hit rate 12% among 420,000; AID 686979, 2013; also: nearly all actives have a fitted effect of over 55% in size
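Chicken DT40 Tdp1-/- cells stably complemented with human TDP1 were seeded at 400 cells/well in medium containing 20 nM camptothecin, exposed to pin-transferred compounds, and grown at 37 °C for at least 48 hr. Viability was read as ATP luminescence.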
ELG1 repair inh: qHTS screen for small molecules that inhibit ELG1-dependent DNA repair in human embryonic kidney (HEK293T) cells expressing luciferase-tagged ELG1. hit rate 2.3% among 330,000. HEK293T ELG1-luciferase reporter, luminescence, 16 h; DNA damage induced by 5-fluorouridine. Potency, µM (top dose mostly 46.1 µM), without a hit: top-dose activity change, negative = inhibition, hits mostly inhibitors; also: nearly all actives have a fitted effect of over 55% in size
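5-Fluorouridine DNA damage + compound/DMSO, 2,000 cells/well, 16 h, 37 °C/5% CO2. ONE-Glo, 30 min RT, luminescence. Readout = decrease in reporter signal.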
VP16 counter: VP16 counterscreen qHTS for inhibitors of ROR gamma transcriptional activity; Drosophila S2 Gal4-VP16 UAS-luciferase, luminescence, 20 h; Potency, µM (series often up to 53.6 µM), for the others: at the top dose activity, negative = inhibition, most hits filed as inhibitors; hit rate 3.5% among 310,000; AID 2546, 2010;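 also: Gal4-VP16 expression switched on by copper sulfate through the metallothionein promoter; nearly all actives have a fitted effect of over 50% in size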
ALOX12 inh: Primary qHTS assay for inhibitors of human arachidonate 12S-lipoxygenase (ALOX12): Round 2 | Potency, µM (titrated, usually from 108 µM), inactives show at the highest dose activity change, negative = inhibition, actives largely listed as inhibitors | purified 12hLO, xylenol orange hydroperoxide absorbance | hit rate 1.1% among 580,000
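Purified human 12hLO at 150 nM in 25 mM Hepes, 0.01% Triton X-100, pH 7.0, preincubated 15 min at room temperature with compound. Reaction started with 40 uM arachidonic acid, 30 min at room temperature. Hydroperoxide measured by Fe-xylenol orange, 573/405 nm absorbance ratio.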
Starred values were filed as active, the others as inactive; ? = inconclusive; . = no result shown; ! = not confirmed by another sample; [ ] = remark or other dose. The list is not random: actives were taken first. Their share in the collection is about 15%. Calls follow the shape of the dose curve; as a rule, active = well fitted curve in the direction sought with a large enough effect; inconclusive = small, poorly fitted or top-dose-only effect, or another doubt; inactive = no such curve, though single readings can be large; an effect the other way counts as inactive or inconclusive. % is scaled to controls: 0 for no effect and ±100 for the full control effect; potency is read from the fitted curve at half-maximal effect.

SMILES	RORgamma inh	DT40 TDP1 no CPT	DT40 TDP1 CPT	ELG1 repair inh	VP16 counter	ALOX12 inh
O=C(CSc1nc(N2CCOCC2)nc(N2CCOCC2)n1)Nc1ccc(Cl)cc1Cl	-38%	?	?	9%	-13%	0%
CNC(=O)C1CCCCN1C(=O)Cc1nc(-c2ccccc2)oc1C (configuration not stated)	.	.	.	.	.	-25%
N#CCOc1ccc2[nH]cc(C(C(=O)O)N3CCN(Cc4cccc(Cl)c4)CC3)c2c1 (configuration not stated)	.	.	.	.	.	4%
O=C(C1=C[C@@H](c2csc3ccccc23)C[C@@H](OCc2ccc(CO)cc2)O1)N1CCN(Cc2ccc3c(c2)OCO3)CC1	15%	?	?	9.2µM*	-1%	?
CCn1cc(C2=NC(c3ccccc3)CO2)c2ccccc21 (configuration not stated)	10µM*	-18%	?	15%	-9%	2%
CCOc1ccc(Cn2cnc3c2c(=O)n(C)c(=O)n3C)cc1OCC	.	.	.	.	.	-38%
C=CCNC(=O)N[C@H]1CCN(C(=O)CSC)[C@@H]1C(=O)N[C@H](Cc1ccccc1)C(N)=O	.	.	.	.	.	70%
Cc1cc(C)nc(-n2nc(C)cc2NC(=O)CN2CCCC(C)C2)n1 (configuration not stated)	0.71µM*	?	?	-11%	5.6µM*	14%
COc1cccc(-c2c(C(=O)N/N=C(\C)c3cccs3)nnn2-c2nonc2N)c1	?	?	16µM*	-9%	?	5%
Cc1ccc2c(c1)cc(CN(Cc1cccs1)C(=O)c1ccco1)c1nnnn12	-5%	16µM*	?	?	3%	0%
O=C(NC1CC1)c1cn(-c2ccccc2)nc1-c1cccnc1	.	.	.	.	.	18%
COc1ccccc1Nc1nc(-c2sc(N)nc2C)cs1	?	?	-15%	?	12%	?
CC1Oc2cc3oc4c(O)c5c(cc4c(=O)c3c(O)c2C1(C)C)C=CC(C)(C)O5 (configuration not stated)	.	21µM*	?	.	.	.
CC(C)C(=O)Nc1ccc2c(C(C(=O)O)N3CCN(c4ncccc4C#N)CC3)c[nH]c2c1 (configuration not stated)	.	.	.	.	.	-25%
CCN(CC)C(=O)Cn1c(=O)cc(C)c2c(C)nn(-c3cccc(Cl)c3C)c21	.	12µM*	15µM*	.	.	-11%
Nc1nc(CN2CCC(O)CC2)nc2ccccc12	.	.	.	.	.	-27%
CCOc1ccc(CNC(=O)c2ccc3c(c2)c(C)c(C)n3Cc2ccccc2)cc1OC	.	15µM*	12µM*	.	.	-17%
CN(Cc1ccccc1)Cc1cc(C[C@@H]2CC[C@H](O)[C@@H](CNC3CCOCC3)O2)no1	.	.	.	.	.	24%[176 µM]
CCOc1ccccc1N1CCN(CC(=O)Nc2ccnn2C2CCCC2)CC1	.	?	13µM*	?	.	5%
O=C(CSc1nc(-c2ccc(F)cc2)cc(C(F)(F)F)n1)NCc1cccs1	-20%	-5%	2%	13%	?	7%
COCCc1noc(-c2nc(-c3ccccc3)no2)n1	.	.	.	.	.	26%
CCOC(=O)c1ccccc1NC(=O)N1CCC(N2CCN(Cc3ccccc3)C(=O)C2=O)CC1	.	-28%	-10%	.	.	-13%
Cc1ccc(NC(=O)CNc2ccc(OC(C)C)cc2)c(C)c1	-7%	?	?	-1%	-2%	0%
O=C1Nc2ccccc2OCC12CCN(Cc1ccc(OC(F)(F)F)cc1)CC2	.	.	.	.	.	50%
N=c1c2ccccc2nnn1-c1ccc(C(F)(F)F)cc1	-37%	6.5µM*	?	?	-7%	-11%
SMILES	RORgamma inh	DT40 TDP1 no CPT	DT40 TDP1 CPT	ELG1 repair inh	VP16 counter	ALOX12 inh
CCCCCCOC(=O)CCCCC	.	.	.	.	.	16%[176 µM]
CCOc1ccc(N(C)S(=O)(=O)c2ccc3[nH]cc(C(=O)NCCCOC)c(=O)c3c2)cc1	?	21µM*	23µM*	-18%	-2%	-9%
CCSc1ccccc1C(=O)n1nnc2ccccc21	?	?	13µM*	.	?	-5%
O=C(NCC(c1ccc(F)cc1)N1CCOCC1)c1c(F)cccc1F (configuration not stated)	-14%	-19%	8%	-2%	-11%	4%
CCCCNC(=O)c1nn(C)c2c1CSc1ccccc1-2	.	?	16µM*	.	.	-21%
CCOC(=O)c1c(C)[nH]c(C)c1C(=O)COC(=O)C1CCCN1S(=O)(=O)c1ccccc1F (configuration not stated)	2%	15µM*	12µM*	-22%	-1%	34%
CN(Cc1cccc(F)c1)c1ccc(S(N)(=O)=O)cn1	.	.	.	.	.	-34%
